{"source": "paper PMC11006913", "assay_in_all_cases": "PBM; 200 nM protein, PBS", "settings_in_all_cases": "dsDNA, one strand shown", "key": {"[1]": {"biological_target": "MSX2 (Homo sapiens, UniProt P35548 130-214, R199I)", "sequence (P35548 130-214 R199I)": "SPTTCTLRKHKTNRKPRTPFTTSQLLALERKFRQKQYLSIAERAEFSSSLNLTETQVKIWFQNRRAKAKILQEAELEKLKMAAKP"}, "[2]": {"biological_target": "MSX2 (Homo sapiens, UniProt P35548 130-214)", "sequence (P35548 130-214)": "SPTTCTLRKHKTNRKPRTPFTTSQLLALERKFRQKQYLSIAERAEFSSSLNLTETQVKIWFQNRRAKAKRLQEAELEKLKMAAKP"}, "[3]": {"biological_target": "MSX2 (Homo sapiens, UniProt P35548 130-214, F161Y)", "sequence (P35548 130-214 F161Y)": "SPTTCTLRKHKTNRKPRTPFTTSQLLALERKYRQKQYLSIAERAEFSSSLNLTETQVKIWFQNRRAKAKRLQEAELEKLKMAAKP"}, "[4]": {"biological_target": "ALX1 (Homo sapiens, UniProt Q15699 118-204, L144V)", "sequence (Q15699 118-204 L144V)": "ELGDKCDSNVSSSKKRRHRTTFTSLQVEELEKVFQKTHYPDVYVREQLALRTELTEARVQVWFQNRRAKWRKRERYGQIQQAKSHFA"}, "[5]": {"biological_target": "ALX3 (Homo sapiens, UniProt O95076 139-225, N203Q)", "sequence (O95076 139-225 N203Q)": "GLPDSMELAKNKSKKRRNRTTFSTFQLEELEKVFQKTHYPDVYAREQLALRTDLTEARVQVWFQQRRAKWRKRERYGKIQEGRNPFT"}, "[6]": {"biological_target": "ALX1 (Homo sapiens, UniProt Q15699 118-204, L144R)", "sequence (Q15699 118-204 L144R)": "as the sequence (Q15699 118-204 L144V) above, with V27R counted along it"}, "[7]": {"biological_target": "ALX3 (Homo sapiens, UniProt O95076 139-225)", "sequence (O95076 139-225)": "as the sequence (O95076 139-225 N203Q) above, with Q65N counted along it"}, "[8]": {"biological_target": "ALX3 (Homo sapiens, UniProt O95076 139-225, L168Q)", "sequence (O95076 139-225 L168Q)": "as the sequence (O95076 139-225 N203Q) above, with L30Q, Q65N counted along it"}, "[9]": {"biological_target": "ALX3 (Homo sapiens, UniProt O95076 139-225, L168V)", "sequence (O95076 139-225 L168V)": "as the sequence (O95076 139-225 N203Q) above, with L30V, Q65N counted along it"}, "[10]": {"biological_target": "ALX1 (Homo sapiens, UniProt Q15699 118-204)", "sequence (Q15699 118-204)": "as the sequence (Q15699 118-204 L144V) above, with V27L counted along it"}, "[11]": {"biological_target": "ALX3 (Homo sapiens, UniProt O95076 139-225, N203S)", "sequence (O95076 139-225 N203S)": "as the sequence (O95076 139-225 N203Q) above, with Q65S counted along it"}}, "data": [{"sequence": "GATGTTTA", "values": [{"measurement": "binding signal", "setting": "[1]", "result": "10.5 upbm affinity estimate (log intensity, higher = more binding, comparable within an allelic series)"}, {"measurement": "binding signal", "setting": "[2]", "result": "10.9 upbm affinity estimate (log intensity, higher = more binding, comparable within an allelic series)"}, {"measurement": "binding signal", "setting": "[3]", "result": "10.8 upbm affinity estimate (log intensity, higher = more binding, comparable within an allelic series)"}]}, {"sequence": "AGAGCGCC", "values": [{"measurement": "binding signal", "setting": "[4]", "result": "6.46 upbm affinity estimate (log intensity, higher = more binding, comparable within an allelic series)"}, {"measurement": "binding signal", "setting": "[5]", "result": "7.79 upbm affinity estimate (log intensity, higher = more binding, comparable within an allelic series)"}, {"measurement": "binding signal", "setting": "[6]", "result": "6.49 upbm affinity estimate (log intensity, higher = more binding, comparable within an allelic series)"}, {"measurement": "binding signal", "setting": "[7]", "result": "7.87 upbm affinity estimate (log intensity, higher = more binding, comparable within an allelic series)"}, {"measurement": "binding signal", "setting": "[8]", "result": "7.76 upbm affinity estimate (log intensity, higher = more binding, comparable within an allelic series)"}, {"measurement": "binding signal", "setting": "[9]", "result": "7.79 upbm affinity estimate (log intensity, higher = more binding, comparable within an allelic series)"}, {"measurement": "binding signal", "setting": "[10]", "result": "6.45 upbm affinity estimate (log intensity, higher = more binding, comparable within an allelic series)"}, {"measurement": "binding signal", "setting": "[11]", "result": "7.78 upbm affinity estimate (log intensity, higher = more binding, comparable within an allelic series)"}]}, {"sequence": "ACCCGCTC", "values": [{"measurement": "binding signal", "setting": "[4]", "result": "6.49 upbm affinity estimate (log intensity, higher = more binding, comparable within an allelic series)"}, {"measurement": "binding signal", "setting": "[6]", "result": "6.49 upbm affinity estimate (log intensity, higher = more binding, comparable within an allelic series)"}, {"measurement": "binding signal", "setting": "[10]", "result": "6.43 upbm affinity estimate (log intensity, higher = more binding, comparable within an allelic series)"}]}, {"sequence": "GAACACCC", "values": [{"measurement": "binding signal", "setting": "[1]", "result": "9.57 upbm affinity estimate (log intensity, higher = more binding, comparable within an allelic series)"}, {"measurement": "binding signal", "setting": "[2]", "result": "9.63 upbm affinity estimate (log intensity, higher = more binding, comparable within an allelic series)"}, {"measurement": "binding signal", "setting": "[3]", "result": "9.59 upbm affinity estimate (log intensity, higher = more binding, comparable within an allelic series)"}]}, {"sequence": "CCGGGCCG", "values": [{"measurement": "binding signal", "setting": "[4]", "result": "6.6 upbm affinity estimate (log intensity, higher = more binding, comparable within an allelic series)"}, {"measurement": "binding signal", "setting": "[5]", "result": "7.72 upbm affinity estimate (log intensity, higher = more binding, comparable within an allelic series)"}, {"measurement": "binding signal", "setting": "[6]", "result": "6.56 upbm affinity estimate (log intensity, higher = more binding, comparable within an allelic series)"}, {"measurement": "binding signal", "setting": "[7]", "result": "7.76 upbm affinity estimate (log intensity, higher = more binding, comparable within an allelic series)"}, {"measurement": "binding signal", "setting": "[8]", "result": "7.74 upbm affinity estimate (log intensity, higher = more binding, comparable within an allelic series)"}, {"measurement": "binding signal", "setting": "[9]", "result": "7.65 upbm affinity estimate (log intensity, higher = more binding, comparable within an allelic series)"}, {"measurement": "binding signal", "setting": "[10]", "result": "6.37 upbm affinity estimate (log intensity, higher = more binding, comparable within an allelic series)"}, {"measurement": "binding signal", "setting": "[11]", "result": "7.67 upbm affinity estimate (log intensity, higher = more binding, comparable within an allelic series)"}]}, {"sequence": "ATTATTGA", "values": [{"measurement": "binding signal", "setting": "[4]", "result": "10.4 upbm affinity estimate (log intensity, higher = more binding, comparable within an allelic series)"}, {"measurement": "binding signal", "setting": "[6]", "result": "10.3 upbm affinity estimate (log intensity, higher = more binding, comparable within an allelic series)"}, {"measurement": "binding signal", "setting": "[10]", "result": "10.8 upbm affinity estimate (log intensity, higher = more binding, comparable within an allelic series)"}]}, {"sequence": "GAGGAAGC", "values": [{"measurement": "binding signal", "setting": "[1]", "result": "9.59 upbm affinity estimate (log intensity, higher = more binding, comparable within an allelic series)"}, {"measurement": "binding signal", "setting": "[2]", "result": "9.52 upbm affinity estimate (log intensity, higher = more binding, comparable within an allelic series)"}, {"measurement": "binding signal", "setting": "[3]", "result": "9.52 upbm affinity estimate (log intensity, higher = more binding, comparable within an allelic series)"}]}, {"sequence": "GCTGGCAC", "values": [{"measurement": "binding signal", "setting": "[4]", "result": "6.46 upbm affinity estimate (log intensity, higher = more binding, comparable within an allelic series)"}, {"measurement": "binding signal", "setting": "[6]", "result": "6.45 upbm affinity estimate (log intensity, higher = more binding, comparable within an allelic series)"}, {"measurement": "binding signal", "setting": "[10]", "result": "6.58 upbm affinity estimate (log intensity, higher = more binding, comparable within an allelic series)"}]}, {"sequence": "CGCCCACG", "values": [{"measurement": "binding signal", "setting": "[1]", "result": "9.47 upbm affinity estimate (log intensity, higher = more binding, comparable within an allelic series)"}, {"measurement": "binding signal", "setting": "[2]", "result": "9.54 upbm affinity estimate (log intensity, higher = more binding, comparable within an allelic series)"}, {"measurement": "binding signal", "setting": "[3]", "result": "9.52 upbm affinity estimate (log intensity, higher = more binding, comparable within an allelic series)"}]}, {"sequence": "CTGCTAGC", "values": [{"measurement": "binding signal", "setting": "[4]", "result": "6.36 upbm affinity estimate (log intensity, higher = more binding, comparable within an allelic series)"}, {"measurement": "binding signal", "setting": "[6]", "result": "6.39 upbm affinity estimate (log intensity, higher = more binding, comparable within an allelic series)"}, {"measurement": "binding signal", "setting": "[10]", "result": "6.42 upbm affinity estimate (log intensity, higher = more binding, comparable within an allelic series)"}]}, {"sequence": "GTAGGTAA", "values": [{"measurement": "binding signal", "setting": "[4]", "result": "8.26 upbm affinity estimate (log intensity, higher = more binding, comparable within an allelic series)"}, {"measurement": "binding signal", "setting": "[10]", "result": "8.54 upbm affinity estimate (log intensity, higher = more binding, comparable within an allelic series)"}]}, {"sequence": "CGACAGGC", "values": [{"measurement": "binding signal", "setting": "[4]", "result": "6.36 upbm affinity estimate (log intensity, higher = more binding, comparable within an allelic series)"}, {"measurement": "binding signal", "setting": "[6]", "result": "6.36 upbm affinity estimate (log intensity, higher = more binding, comparable within an allelic series)"}, {"measurement": "binding signal", "setting": "[10]", "result": "6.15 upbm affinity estimate (log intensity, higher = more binding, comparable within an allelic series)"}]}, {"sequence": "ACTTTAAA", "values": [{"measurement": "binding signal", "setting": "[4]", "result": "8.62 upbm affinity estimate (log intensity, higher = more binding, comparable within an allelic series)"}, {"measurement": "binding signal", "setting": "[6]", "result": "8.74 upbm affinity estimate (log intensity, higher = more binding, comparable within an allelic series)"}, {"measurement": "binding signal", "setting": "[10]", "result": "8.8 upbm affinity estimate (log intensity, higher = more binding, comparable within an allelic series)"}]}, {"sequence": "CTAGCTGC", "values": [{"measurement": "binding signal", "setting": "[4]", "result": "6.42 upbm affinity estimate (log intensity, higher = more binding, comparable within an allelic series)"}, {"measurement": "binding signal", "setting": "[6]", "result": "6.45 upbm affinity estimate (log intensity, higher = more binding, comparable within an allelic series)"}, {"measurement": "binding signal", "setting": "[10]", "result": "6.31 upbm affinity estimate (log intensity, higher = more binding, comparable within an allelic series)"}]}, {"sequence": "CGACGGCG", "values": [{"measurement": "binding signal", "setting": "[4]", "result": "6.62 upbm affinity estimate (log intensity, higher = more binding, comparable within an allelic series)"}, {"measurement": "binding signal", "setting": "[6]", "result": "6.71 upbm affinity estimate (log intensity, higher = more binding, comparable within an allelic series)"}, {"measurement": "binding signal", "setting": "[10]", "result": "6.56 upbm affinity estimate (log intensity, higher = more binding, comparable within an allelic series)"}]}, {"sequence": "CCAGACTC", "values": [{"measurement": "binding signal", "setting": "[4]", "result": "6.24 upbm affinity estimate (log intensity, higher = more binding, comparable within an allelic series)"}, {"measurement": "binding signal", "setting": "[6]", "result": "6.47 upbm affinity estimate (log intensity, higher = more binding, comparable within an allelic series)"}, {"measurement": "binding signal", "setting": "[10]", "result": "6.13 upbm affinity estimate (log intensity, higher = more binding, comparable within an allelic series)"}]}]}
